The list is not random: actives were taken first. Their share in the collection is about 4.5%.
ssDAF-12 act: S. stercoralis DAF-12 nuclear receptor activators, primary screen, cell-based, luminescence, HEK293, GRIP1 co-expression, lit1-tk-luc | AID 652126, 2013 | activation, % at 6.8 µM | HEK293 ssDAF-12/GRIP1 lit1-tk-luc reporter; % of 3 µM dafachronic acid response | 370,000 compounds, 1% hits;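 active means activation above the mean over all tested compounds plus 3 SD, cut at about 0.9% in these data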
hcDAF-12 act: H. contortus DAF-12 nuclear receptor activators, primary screen, cell-based, luminescence, HEK293, lit1-tk-luc reporter. AID 652067, 2013. 370,000 compounds, 1.4% hits. HEK293 hcDAF-12 lit1-tk-luc reporter; 0% DMSO, 100% Δ7-dafachronic acid. activation, % at 6.8 µM;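 active means activation above the mean of all tested compounds plus 3 SD, cut at about 5.5% in these data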
hgDAF-12 ag: H. glycines DAF-12 receptor agonists, primary screen, cell-based, luminescence, HEK293, GAL4 fusion, UAS-luciferase; Nuclear hormone receptor DAF-12 (Heterodera glycines), GAL4 fusion; HEK293 GAL4-hgDAF12 UAS-luciferase reporter, agonist luminescence; normalized to butyrate control; activation, % at 6.8 µM; 370,000 compounds, 1.8% hits;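 active means activation above a cutoff set at the mean of all screened compounds plus 3 SD, cut at about 10% in these data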
DAX1 inh-1: DAX1 (NR0B1) inhibitors on StAR promoter, primary screen, cell-based, luminescence, SF-1 (NR5A1), full-length DAX-1 | HEK293T StAR-luciferase reporter, SF-1/DAX-1 repression relief | inhibition, % at 6.8 µM | 370,000 compounds, 1.1% hits | AID 652010, 2013;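 active means inhibition above the mean over all tested compounds plus 3 SD, cut at about 3.6% in these data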;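 further: higher inhibition means more luminescence from relief of DAX-1 repression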
DAX1 inh-2: DAX1 (NR0B1) inhibitors, primary screen, cell-based, HEK293, Gal4-DAX1, luciferase luminescence; Nuclear receptor subfamily 0 group B member 1 (Homo sapiens), P51843; AID 504766, 2011; 340,000 compounds, 0.99% hits; HEK293 Gal4-DAX1 luciferase reporter; inhibition, % at 6.75 µM;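 active means inhibition above the mean over all tested compounds plus 3 SD, cut at about 4.2% in these data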;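 further: inhibition shows as a rise in luminescence from relieved DAX1 repression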
FXN GAA850 act: FXN promoter activators, primary screen, cell-based, luciferase luminescence, HEK293 lucGAA850. AID 540364, 2011. HEK293 lucGAA850 FXN promoter luciferase reporter, 24 h; percent of 10 µM SAHA response. 360,000 compounds, 0.56% hits. activation, % at 6 µM;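 active means activation above the average of all compounds screened plus 3 SD, cutoff fixed separately per campaign, cut at about 7.5% in these data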
DAX1 inh confirm: DAX1 (NR0B1) inhibitors relieving SF-1 repression, confirmation, cell-based, luminescence, HEK293T, full-length DAX-1, SF-1 activated StAR promoter. shares compounds with DAX1 inh-1. HEK293T StAR-promoter luciferase reporter, SF-1/DAX-1 repression. inhibition, % at 6.8 µM. 2,400 compounds, 87% hits;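 active means inhibition above the average of every tested compound plus 3 SD, cut at about 3.8% in these data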
Target sequence (P51843 whole entry, looked up): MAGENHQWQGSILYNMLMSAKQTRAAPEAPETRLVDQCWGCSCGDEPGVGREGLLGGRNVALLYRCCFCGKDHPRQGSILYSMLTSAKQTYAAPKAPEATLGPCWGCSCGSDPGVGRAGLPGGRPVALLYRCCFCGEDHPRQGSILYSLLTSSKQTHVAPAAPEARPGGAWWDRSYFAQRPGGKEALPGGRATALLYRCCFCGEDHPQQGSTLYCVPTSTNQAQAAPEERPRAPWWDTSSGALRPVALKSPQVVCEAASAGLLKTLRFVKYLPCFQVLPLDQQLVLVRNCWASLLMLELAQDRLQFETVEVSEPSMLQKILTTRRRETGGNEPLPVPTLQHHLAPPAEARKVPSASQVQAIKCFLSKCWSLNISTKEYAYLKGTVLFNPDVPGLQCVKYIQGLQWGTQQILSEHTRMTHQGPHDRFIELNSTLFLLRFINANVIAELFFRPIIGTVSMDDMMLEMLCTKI
SF1 AF2mut Luc: StAR reporter signal changes without DAX1, counter-screen for DAX1 inhibitor project, cell-based, luminescence, AF-2 mutant SF-1, transactivation | shares compounds with DAX1 inh-1 | HEK293 StAR-luciferase, SF-1 AF2 mutant | inhibition, % at 6.8 µM | 2,400 compounds, 78% hits;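 active means inhibition above the mean of all tested compounds plus 3 SD, cut at about 3% in these data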
LXR ag: LXR agonists, Gal4 luciferase reporter, confirmation, counter-screen for hcDAF-12 agonist project, cell-based, luminescence, HEK293, H. contortus campaign. shares compounds with hcDAF-12 act. HEK293 Gal4-LXR tk-luc reporter, 24 h; normalized: DMSO 0%, positive control 100%. activation, % at 6.8 µM. 3,400 tested, under 10 active;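 active means mean percent activation of the reporter above a cutoff set as the average over tested compounds plus their standard deviation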
hcDAF12 conf: H. contortus DAF-12 receptor agonists, confirmation, cell-based, luminescence, HEK293, lit1-tk-luc, triplicate; shares compounds with hcDAF-12 act; HEK293 hcDAF-12 lit1-tk-luc reporter; % of Δ7-dafachronic acid response; activation, % at 6.8 µM; 3,400 compounds, 61% hits;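 active means mean activation across triplicate tests above the threshold derived from the earlier primary screen, cut at about 5.5% in these data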
hgDAF12 conf: H. glycines DAF-12 receptor agonists, confirmation, cell-based, luminescence, HEK293, GAL4-LBD fusion. 3,300 compounds, 80% hits. AID 743050, 2013. shares compounds with hgDAF-12 ag. activation, % at 6.8 µM. HEK293 GAL4-hgDAF12 luciferase reporter, agonist mode; percent of butyrate response;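 active means mean activation over triplicate wells above the hit cutoff derived from the earlier primary screen, cut at about 11% in these data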
LXR ag 2: LXR agonists, Gal4 luciferase reporter, confirmation, counter-screen for hgDAF-12 agonist project, cell-based, luminescence, HEK293, H. glycines campaign. shares compounds with hgDAF-12 ag. 24 h. activation, % at 6.8 µM. 3,300 tested, under 10 active. AID 743051, 2013;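 active means mean activation of the triplicate above a set limit carried over from the primary screen, none filed active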
A number is an active result; n = inactive; x = not tested or not shown.

SMILES	ssDAF-12 act	hcDAF-12 act	hgDAF-12 ag	DAX1 inh-1	DAX1 inh-2	FXN GAA850 act	DAX1 inh confirm	SF1 AF2mut Luc	LXR ag	hcDAF12 conf	hgDAF12 conf	LXR ag 2
O=C1CCC2(CCC(c3ccccc3)CC2)N1CCO (configuration not stated)	n	n	n	n	x	x	x	x	x	x	x	x
Cc1ccc(Nc2ncnc3nc[nH]c23)cc1Cl	n	n	14	6.4	n	n	8.1	5.5	x	x	14	n
Cc1ccsc1/C=N/NC(=O)C(O)c1ccccc1 (configuration not stated)	n	n	n	n	n	n	x	x	x	x	x	x
Cc1ccc(-n2c(Cc3cccs3)nnc2SCc2ccc(C#N)cc2)cc1	n	n	n	n	x	x	x	x	x	x	x	x
Cc1cc(C(=O)CN2C(=O)NC3(CCCCC3C)C2=O)c(C)n1Cc1cccs1 (configuration not stated)	n	n	15	5.0	n	n	9.6	5.5	x	x	10	n
O=C(Nc1ccc2c(c1)CCC2)c1ccccc1	n	6.0	17	5.6	n	n	15	6.5	x	x	19	n
CCc1ccc2cc3c(cc2n1)C(=O)c1ccccc1-3	3.6	17.2	20.5	9.5	x	x	10.7	6.4	n	16.1	22.6	n
CCOc1ccc(-c2nnc(SCC(=O)N3CCNC3=O)o2)cc1	n	6.2	14	6.2	n	n	12	5.3	x	x	15	n
COC(=O)C[C@H]1CC[C@H]2[C@H](COc3ccc(NS(=O)(=O)c4cccc(F)c4)cc3C(=O)N2C)O1	n	n	n	n	x	x	x	x	x	x	x	x
O=C(O)c1ccc(N/N=C/C=C/c2ccccc2)cc1	n	n	15.3	6.3	n	n	10.8	5.8	x	x	15.0	n
CCOCC(=O)Nc1cc(C(=O)NCCc2ccccc2)ccc1Cl	n	n	14.3	4.5	n	n	9.0	4.3	x	x	12.9	n
CC(C)c1ccc(NC(=O)c2csnn2)cc1	1.1	n	13.5	4.7	n	n	12.2	6.6	x	x	13.1	n
CC(=O)Nc1ccc2nc(-c3ccccc3)cn2c1	n	n	21	6.0	n	n	10.0	6.6	x	x	17	n
COc1ccc2oc(C(=O)Nc3nc(C)cs3)c(C)c2c1	1.1	9.9	21	6.9	n	n	10	6.6	n	12	20	n
O=C(NCCOc1ccccc1F)c1ccc2c(=O)n3c(nc2c1)CCC3	n	n	16	8.5	n	n	7.8	4.5	x	x	12	n
Cc1[nH]c2ccccc2c1N=Nc1cccc(C(=O)O)c1	2.9	12.3	13.9	4.2	n	n	x	x	n	7.6	19.1	n
O=[N+]([O-])c1ccc(COc2ccc(CN3CCCCC3)cc2)cc1	n	n	n	n	n	n	x	x	x	x	x	x
COC(=O)c1cccc(Cn2ccc3ccc(-c4ccc5ccn(C(=O)c6ccccc6OC)c5c4)cc32)c1	n	n	n	n	x	x	x	x	x	x	x	x
c1ccc2oc(-c3csc(N4CCOCC4)n3)cc2c1	n	9.3	18	7.7	n	n	11	3.2	n	7.8	15	n
CC(=O)c1ccc(Nc2nc(C(N)COCc3ccccc3)cs2)cc1 (configuration not stated)	n	n	n	n	x	n	x	x	x	x	x	x
COc1ccc(CC(=O)NCC2CCCN(Cc3ccc(OC)cc3F)C2)cc1 (configuration not stated)	n	n	n	n	n	n	x	x	x	x	x	x
C=CCN(CC=C)c1cnn(-c2nc3ccccc3[nH]2)c(=O)c1Cl	n	n	n	n	n	n	x	x	x	x	x	x
Oc1ccc2c(c1)oc1cc(O)ccc12	n	n	n	n	n	n	x	x	x	x	x	x
Clc1ccc(-c2csc(NCC3CCCO3)n2)cc1 (configuration not stated)	0.9	n	15.2	5.1	x	x	7.8	4.3	x	x	13.3	n
C=CCN(CC#CC(=C)C)Cc1ccc(OC)cc1OC	n	n	n	n	x	x	x	x	x	x	x	x
CCOc1ccc(N(CC(=O)Nc2ccccc2)S(C)(=O)=O)cc1	n	n	n	n	n	n	x	x	x	x	x	x
CC(=O)N1CCN(C2=Nc3cccc4cccc2c34)CC1	n	n	n	n	n	n	x	x	x	x	x	x

Screening results (PubChem)
